Publication PMC7862700, “An all-to-all approach to the identification of sequence-specific readers for epigenetic DNA modifications on cytosine”

How the values were obtained:
Assay in all cases: DAPPL (digital affinity profiling via proximity ligation, sequencing); 10 mM Tris-HCl pH 7.5, 50 mM NaCl, 1 mM DTT, 4% glycerol, room temperature, 30 min; GST-TFs on glutathione beads, 16-mer random dsDNA library, 0.1% formaldehyde crosslink after washing; high values mean tight binding
FLI1 = target: T1, FLI1 (Homo sapiens, UniProt Q01543 1-452); conditions: protein: recombinant; tags: N-terminal GST; dsDNA, one strand shown
T1 sequence: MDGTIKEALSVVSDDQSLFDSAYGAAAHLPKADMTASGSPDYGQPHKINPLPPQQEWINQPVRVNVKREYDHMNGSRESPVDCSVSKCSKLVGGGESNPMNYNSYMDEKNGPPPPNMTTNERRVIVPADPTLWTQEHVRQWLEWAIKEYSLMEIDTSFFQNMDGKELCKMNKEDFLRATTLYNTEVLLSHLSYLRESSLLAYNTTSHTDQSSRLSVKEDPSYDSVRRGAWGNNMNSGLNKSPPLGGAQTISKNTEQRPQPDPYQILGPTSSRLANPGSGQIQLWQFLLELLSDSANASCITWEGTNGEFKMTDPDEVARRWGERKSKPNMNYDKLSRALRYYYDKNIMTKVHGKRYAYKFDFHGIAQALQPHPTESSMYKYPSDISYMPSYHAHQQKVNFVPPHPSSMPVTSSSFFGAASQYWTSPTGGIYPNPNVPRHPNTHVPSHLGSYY
How it was run: (§1)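 Pools were built from human transcription factors expressed in yeast as GST fusions, captured on glutathione beads and DNA-barcoded, along with a tag-only sample. Incubation with 200 nmole of a 16-mer random double-stranded DNA library lasted 30 min at room temperature in Tris/NaCl/DTT/glycerol buffer, and was followed by washing, 0.1% formaldehyde crosslinking, proximity ligation, PCR amplification and Illumina NextSeq500 sequencing. Binding signal is the quotient of each hexamer's read frequency for a factor and its frequency for the tag-only sample.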

ELK1 = target: T2, ELK1 (Homo sapiens, UniProt P19419 1-428); conditions: protein: recombinant; tags: N-terminal GST; dsDNA, one strand shown
T2 sequence: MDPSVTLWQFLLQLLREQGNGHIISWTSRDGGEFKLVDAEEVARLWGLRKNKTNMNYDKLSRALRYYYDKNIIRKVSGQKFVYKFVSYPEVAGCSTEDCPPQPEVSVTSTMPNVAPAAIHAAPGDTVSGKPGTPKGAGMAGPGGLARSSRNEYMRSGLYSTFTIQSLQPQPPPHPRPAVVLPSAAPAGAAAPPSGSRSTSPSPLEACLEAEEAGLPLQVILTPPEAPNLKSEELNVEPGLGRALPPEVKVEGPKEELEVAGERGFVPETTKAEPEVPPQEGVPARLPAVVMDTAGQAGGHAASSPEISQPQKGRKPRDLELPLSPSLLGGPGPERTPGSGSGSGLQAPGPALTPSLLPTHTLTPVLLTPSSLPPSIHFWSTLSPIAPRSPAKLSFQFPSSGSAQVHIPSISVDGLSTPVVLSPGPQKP
How it was run: as §1

GABPA = target: T3, GABPA (Homo sapiens, UniProt Q06546 1-454); conditions: protein: recombinant; tags: N-terminal GST; dsDNA, one strand shown
T3 sequence: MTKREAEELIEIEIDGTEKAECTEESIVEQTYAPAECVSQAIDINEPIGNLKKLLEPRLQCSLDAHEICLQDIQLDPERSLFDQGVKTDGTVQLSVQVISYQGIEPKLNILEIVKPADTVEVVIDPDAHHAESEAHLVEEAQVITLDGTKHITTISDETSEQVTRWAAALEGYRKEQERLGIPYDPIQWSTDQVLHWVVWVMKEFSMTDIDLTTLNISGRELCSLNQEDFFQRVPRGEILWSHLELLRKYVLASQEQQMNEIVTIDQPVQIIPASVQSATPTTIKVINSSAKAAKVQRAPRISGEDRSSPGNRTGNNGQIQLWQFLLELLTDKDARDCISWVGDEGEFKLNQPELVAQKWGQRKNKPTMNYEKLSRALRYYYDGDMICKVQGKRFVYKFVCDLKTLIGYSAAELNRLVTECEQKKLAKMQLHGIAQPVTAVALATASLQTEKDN
How it was run: as §1

ERG = target: T4, ERG (Homo sapiens, UniProt P11308 1-479); conditions: protein: recombinant; tags: N-terminal GST; dsDNA, one strand shown
T4 sequence: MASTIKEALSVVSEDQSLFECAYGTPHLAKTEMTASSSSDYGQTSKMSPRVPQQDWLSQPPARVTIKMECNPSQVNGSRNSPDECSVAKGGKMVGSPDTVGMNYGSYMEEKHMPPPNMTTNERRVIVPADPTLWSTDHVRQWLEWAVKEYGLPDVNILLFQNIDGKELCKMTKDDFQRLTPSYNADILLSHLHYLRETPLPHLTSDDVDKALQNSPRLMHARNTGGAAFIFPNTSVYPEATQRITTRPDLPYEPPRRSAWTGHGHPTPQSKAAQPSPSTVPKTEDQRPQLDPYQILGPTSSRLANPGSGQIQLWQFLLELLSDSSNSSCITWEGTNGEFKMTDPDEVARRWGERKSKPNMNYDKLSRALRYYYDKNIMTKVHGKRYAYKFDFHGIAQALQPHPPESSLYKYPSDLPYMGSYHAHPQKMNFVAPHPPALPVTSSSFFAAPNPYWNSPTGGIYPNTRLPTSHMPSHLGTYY
How it was run: as §1

ELF1 = ELF1 (Homo sapiens, UniProt P32519 1-619); conditions: protein: recombinant; tags: N-terminal GST; dsDNA, one strand shown
How it was run: as §1

EHF = target: T5, EHF (Homo sapiens, UniProt Q9NZC4 1-300); conditions: protein: recombinant; tags: N-terminal GST; dsDNA, one strand shown
T5 sequence: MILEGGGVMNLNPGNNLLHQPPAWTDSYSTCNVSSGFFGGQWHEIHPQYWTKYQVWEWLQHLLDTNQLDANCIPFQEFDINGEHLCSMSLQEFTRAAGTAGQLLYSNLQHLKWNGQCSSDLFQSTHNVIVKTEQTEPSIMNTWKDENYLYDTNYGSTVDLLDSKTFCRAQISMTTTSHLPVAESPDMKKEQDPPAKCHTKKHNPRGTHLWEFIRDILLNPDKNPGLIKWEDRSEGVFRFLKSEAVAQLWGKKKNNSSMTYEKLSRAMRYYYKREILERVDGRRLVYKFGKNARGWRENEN
How it was run: as §1

SPI1 = SPI1 (Homo sapiens, UniProt P17947 1-270); conditions: protein: recombinant; tags: N-terminal GST; dsDNA, one strand shown
How it was run: as §1

SPIB = SPIB (Homo sapiens, UniProt Q01892 1-262); conditions: protein: recombinant; tags: N-terminal GST; dsDNA, one strand shown
How it was run: as §1

ELK3 = target: T6, ELK3 (Homo sapiens, UniProt P41970 1-407); conditions: protein: recombinant; tags: N-terminal GST; dsDNA, one strand shown
T6 sequence: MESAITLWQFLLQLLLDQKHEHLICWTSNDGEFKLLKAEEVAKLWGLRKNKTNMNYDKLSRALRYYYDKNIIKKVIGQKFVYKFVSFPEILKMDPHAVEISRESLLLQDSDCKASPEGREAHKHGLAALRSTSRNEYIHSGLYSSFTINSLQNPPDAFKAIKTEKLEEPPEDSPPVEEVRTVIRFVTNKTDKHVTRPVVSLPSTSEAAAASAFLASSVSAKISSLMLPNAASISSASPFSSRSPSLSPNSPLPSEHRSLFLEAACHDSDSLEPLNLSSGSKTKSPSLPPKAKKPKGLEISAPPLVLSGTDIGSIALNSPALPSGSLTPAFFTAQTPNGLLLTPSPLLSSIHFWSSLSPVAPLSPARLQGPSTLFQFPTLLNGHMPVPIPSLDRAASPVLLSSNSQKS
How it was run: as §1

FEV = target: T7, FEV (Homo sapiens, UniProt Q99581 1-238); conditions: protein: recombinant; tags: N-terminal GST; dsDNA, one strand shown
T7 sequence: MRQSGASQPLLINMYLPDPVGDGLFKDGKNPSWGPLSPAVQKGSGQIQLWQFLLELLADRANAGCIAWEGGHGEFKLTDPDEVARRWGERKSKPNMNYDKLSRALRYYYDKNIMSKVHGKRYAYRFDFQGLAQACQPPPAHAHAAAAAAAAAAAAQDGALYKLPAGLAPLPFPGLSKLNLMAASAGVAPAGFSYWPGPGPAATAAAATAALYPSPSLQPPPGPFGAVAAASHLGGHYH
How it was run: as §1

ETV5 = ETV5 (Homo sapiens, UniProt P41161 1-510); conditions: protein: recombinant; tags: N-terminal GST; dsDNA, one strand shown
How it was run: as §1

HSF1 = HSF1 (Homo sapiens, UniProt Q00613 1-529); conditions: protein: recombinant; tags: N-terminal GST; chain copies: 3; dsDNA, one strand shown
How it was run: as §1

SPIC = target: T8, SPIC (Homo sapiens, UniProt Q8N5J4 1-248); conditions: protein: recombinant; tags: N-terminal GST; dsDNA, one strand shown
T8 sequence: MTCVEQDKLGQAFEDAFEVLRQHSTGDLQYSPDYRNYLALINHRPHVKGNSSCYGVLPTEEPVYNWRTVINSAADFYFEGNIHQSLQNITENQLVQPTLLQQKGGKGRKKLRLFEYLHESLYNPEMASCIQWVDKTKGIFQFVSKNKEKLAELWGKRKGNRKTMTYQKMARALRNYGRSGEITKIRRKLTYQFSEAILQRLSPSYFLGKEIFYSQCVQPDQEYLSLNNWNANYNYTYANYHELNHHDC
How it was run: as §1

ELF4 = ELF4 (Homo sapiens, UniProt Q99607 1-663); conditions: protein: recombinant; tags: N-terminal GST; dsDNA, one strand shown
How it was run: as §1

ELK4 = target: T9, ELK4 (Homo sapiens, UniProt P28324-2 1-405); conditions: protein: recombinant; tags: N-terminal GST; dsDNA, one strand shown
T9 sequence: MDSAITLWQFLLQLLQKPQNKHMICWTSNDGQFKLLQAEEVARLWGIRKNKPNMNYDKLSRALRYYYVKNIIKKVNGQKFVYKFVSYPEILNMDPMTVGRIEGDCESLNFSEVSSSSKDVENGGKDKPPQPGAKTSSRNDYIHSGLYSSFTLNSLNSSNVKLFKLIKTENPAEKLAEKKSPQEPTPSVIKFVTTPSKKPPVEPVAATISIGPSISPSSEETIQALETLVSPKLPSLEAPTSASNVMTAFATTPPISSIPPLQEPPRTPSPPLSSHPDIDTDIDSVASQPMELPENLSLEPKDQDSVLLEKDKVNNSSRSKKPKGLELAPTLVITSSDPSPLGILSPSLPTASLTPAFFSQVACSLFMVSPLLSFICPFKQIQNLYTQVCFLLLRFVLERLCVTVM
How it was run: as §1

ETV2 = target: T10, ETV2 (Homo sapiens, UniProt O00321 1-342); conditions: protein: recombinant; tags: N-terminal GST; dsDNA, one strand shown
T10 sequence: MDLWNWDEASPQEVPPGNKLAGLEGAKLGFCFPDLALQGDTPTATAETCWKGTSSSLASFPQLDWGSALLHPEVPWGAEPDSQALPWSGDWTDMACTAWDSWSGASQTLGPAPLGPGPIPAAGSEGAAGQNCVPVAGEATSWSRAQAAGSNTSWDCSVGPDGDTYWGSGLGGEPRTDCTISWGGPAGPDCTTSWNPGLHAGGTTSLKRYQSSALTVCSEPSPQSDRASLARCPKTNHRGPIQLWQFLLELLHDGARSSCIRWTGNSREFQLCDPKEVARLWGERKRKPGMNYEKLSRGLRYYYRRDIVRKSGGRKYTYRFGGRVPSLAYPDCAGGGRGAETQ
How it was run: as §1

ELF3 = target: T11, ELF3 (Homo sapiens, UniProt P78545 1-371); conditions: protein: recombinant; tags: N-terminal GST; dsDNA, one strand shown
T11 sequence: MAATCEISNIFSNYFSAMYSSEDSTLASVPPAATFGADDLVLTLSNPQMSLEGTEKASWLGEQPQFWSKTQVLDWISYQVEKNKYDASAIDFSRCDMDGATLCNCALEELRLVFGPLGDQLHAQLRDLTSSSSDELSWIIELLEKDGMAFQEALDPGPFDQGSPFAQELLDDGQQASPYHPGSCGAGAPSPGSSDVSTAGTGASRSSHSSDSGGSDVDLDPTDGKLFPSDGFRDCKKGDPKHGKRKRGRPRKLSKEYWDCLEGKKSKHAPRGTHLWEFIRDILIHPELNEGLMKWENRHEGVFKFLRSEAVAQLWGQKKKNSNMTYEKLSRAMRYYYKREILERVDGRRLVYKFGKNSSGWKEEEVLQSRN
How it was run: as §1

CRX = CRX (Homo sapiens, UniProt O43186 1-299); conditions: protein: recombinant; tags: N-terminal GST; dsDNA, one strand shown
How it was run: as §1

ETV1 = ETV1 (Homo sapiens, UniProt P50549 1-477); conditions: protein: recombinant; tags: N-terminal GST; dsDNA, one strand shown
How it was run: as §1

Chain of SPIB (Q01892 whole entry): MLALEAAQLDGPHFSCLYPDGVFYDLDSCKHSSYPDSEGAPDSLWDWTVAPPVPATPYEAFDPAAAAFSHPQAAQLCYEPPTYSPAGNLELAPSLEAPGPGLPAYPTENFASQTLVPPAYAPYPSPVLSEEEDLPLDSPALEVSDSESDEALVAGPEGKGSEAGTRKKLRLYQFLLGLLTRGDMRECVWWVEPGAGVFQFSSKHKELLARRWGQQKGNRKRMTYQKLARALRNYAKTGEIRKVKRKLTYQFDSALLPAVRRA
Chain of ELF4 (Q99607 whole entry): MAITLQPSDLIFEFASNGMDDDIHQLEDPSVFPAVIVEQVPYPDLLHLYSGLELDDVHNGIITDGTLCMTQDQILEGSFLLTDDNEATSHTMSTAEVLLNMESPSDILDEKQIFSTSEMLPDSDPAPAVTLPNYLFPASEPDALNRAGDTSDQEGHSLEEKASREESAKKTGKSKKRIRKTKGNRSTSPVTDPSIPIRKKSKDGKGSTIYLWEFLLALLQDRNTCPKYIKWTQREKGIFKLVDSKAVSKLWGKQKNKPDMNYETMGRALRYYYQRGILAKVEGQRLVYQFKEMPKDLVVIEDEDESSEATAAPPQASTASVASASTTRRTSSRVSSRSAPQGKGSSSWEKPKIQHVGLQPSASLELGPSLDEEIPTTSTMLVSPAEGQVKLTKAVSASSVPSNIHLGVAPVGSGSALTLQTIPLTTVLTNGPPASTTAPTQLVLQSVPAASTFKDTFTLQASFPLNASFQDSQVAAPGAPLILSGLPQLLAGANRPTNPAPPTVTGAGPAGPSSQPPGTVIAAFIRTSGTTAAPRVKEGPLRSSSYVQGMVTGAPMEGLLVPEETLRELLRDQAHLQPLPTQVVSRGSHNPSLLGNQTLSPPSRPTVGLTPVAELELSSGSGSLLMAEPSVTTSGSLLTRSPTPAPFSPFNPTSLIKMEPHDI
Chain of CRX (O43186 whole entry): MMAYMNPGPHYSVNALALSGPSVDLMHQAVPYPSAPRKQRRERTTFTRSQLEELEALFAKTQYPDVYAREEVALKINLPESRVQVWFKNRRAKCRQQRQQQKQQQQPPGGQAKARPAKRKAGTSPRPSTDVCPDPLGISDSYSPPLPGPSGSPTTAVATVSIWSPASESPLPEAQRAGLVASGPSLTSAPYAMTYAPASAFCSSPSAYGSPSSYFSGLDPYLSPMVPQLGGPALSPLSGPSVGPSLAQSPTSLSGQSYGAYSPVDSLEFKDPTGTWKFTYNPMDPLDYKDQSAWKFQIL
Chain of ETV5 (P41161 whole entry): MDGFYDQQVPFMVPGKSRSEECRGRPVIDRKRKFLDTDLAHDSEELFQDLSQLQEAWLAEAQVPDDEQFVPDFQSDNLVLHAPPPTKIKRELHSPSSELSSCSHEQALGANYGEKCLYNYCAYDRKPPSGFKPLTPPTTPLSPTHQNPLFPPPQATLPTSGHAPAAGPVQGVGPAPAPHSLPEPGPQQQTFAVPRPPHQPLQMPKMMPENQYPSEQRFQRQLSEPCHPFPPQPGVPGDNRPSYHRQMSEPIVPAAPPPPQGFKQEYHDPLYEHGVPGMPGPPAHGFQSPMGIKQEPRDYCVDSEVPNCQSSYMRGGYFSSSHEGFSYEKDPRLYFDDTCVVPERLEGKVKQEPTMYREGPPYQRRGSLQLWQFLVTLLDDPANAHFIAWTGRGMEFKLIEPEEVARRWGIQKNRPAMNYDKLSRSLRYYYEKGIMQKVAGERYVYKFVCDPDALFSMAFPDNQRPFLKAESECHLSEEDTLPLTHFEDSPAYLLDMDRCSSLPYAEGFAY
Chain of HSF1 (Q00613 whole entry): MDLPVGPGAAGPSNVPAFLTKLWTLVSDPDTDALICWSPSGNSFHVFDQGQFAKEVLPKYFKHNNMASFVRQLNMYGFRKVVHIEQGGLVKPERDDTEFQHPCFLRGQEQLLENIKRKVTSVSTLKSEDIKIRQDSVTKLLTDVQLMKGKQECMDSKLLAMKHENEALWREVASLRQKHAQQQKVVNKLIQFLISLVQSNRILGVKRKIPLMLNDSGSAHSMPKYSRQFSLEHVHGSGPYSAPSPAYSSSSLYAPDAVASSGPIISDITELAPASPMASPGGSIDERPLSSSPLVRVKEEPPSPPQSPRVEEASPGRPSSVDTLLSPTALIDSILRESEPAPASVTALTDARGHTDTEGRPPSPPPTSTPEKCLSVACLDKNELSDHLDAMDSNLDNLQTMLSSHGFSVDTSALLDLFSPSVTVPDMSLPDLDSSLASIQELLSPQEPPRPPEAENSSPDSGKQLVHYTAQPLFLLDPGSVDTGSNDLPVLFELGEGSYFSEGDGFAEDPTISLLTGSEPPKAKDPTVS
Chain of ELF1 (P32519 whole entry): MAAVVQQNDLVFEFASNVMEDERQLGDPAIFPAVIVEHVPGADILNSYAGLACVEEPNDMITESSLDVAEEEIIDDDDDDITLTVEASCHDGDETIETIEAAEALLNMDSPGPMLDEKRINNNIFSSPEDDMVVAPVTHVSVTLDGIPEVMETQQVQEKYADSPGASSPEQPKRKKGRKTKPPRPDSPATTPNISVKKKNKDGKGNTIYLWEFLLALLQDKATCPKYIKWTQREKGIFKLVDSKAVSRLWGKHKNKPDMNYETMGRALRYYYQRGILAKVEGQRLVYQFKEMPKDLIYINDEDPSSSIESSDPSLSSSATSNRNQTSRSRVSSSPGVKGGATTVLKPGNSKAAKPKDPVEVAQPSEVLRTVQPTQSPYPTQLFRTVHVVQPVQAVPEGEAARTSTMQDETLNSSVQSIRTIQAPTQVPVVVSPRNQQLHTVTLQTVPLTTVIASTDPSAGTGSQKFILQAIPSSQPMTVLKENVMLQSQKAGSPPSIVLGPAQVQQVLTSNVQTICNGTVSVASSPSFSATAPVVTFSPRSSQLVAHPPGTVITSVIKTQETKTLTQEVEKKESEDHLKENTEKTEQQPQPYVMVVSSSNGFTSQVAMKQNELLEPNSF
Chain of ETV1 (P50549 whole entry): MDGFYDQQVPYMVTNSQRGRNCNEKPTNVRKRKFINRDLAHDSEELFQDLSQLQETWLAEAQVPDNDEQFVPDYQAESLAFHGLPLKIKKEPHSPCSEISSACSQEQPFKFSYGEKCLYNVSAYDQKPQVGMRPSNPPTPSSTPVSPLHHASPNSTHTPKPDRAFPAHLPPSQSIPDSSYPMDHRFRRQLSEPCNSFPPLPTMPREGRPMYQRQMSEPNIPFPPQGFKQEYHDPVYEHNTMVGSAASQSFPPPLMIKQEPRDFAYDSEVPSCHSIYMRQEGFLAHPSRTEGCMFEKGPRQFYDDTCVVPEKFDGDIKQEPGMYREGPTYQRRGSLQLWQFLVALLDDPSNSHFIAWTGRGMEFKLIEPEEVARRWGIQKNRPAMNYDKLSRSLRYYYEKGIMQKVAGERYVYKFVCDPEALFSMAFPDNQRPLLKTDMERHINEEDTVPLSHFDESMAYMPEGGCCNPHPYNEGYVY

## CACGAT
FLI1
  binding signal: 1.4 fold enrichment (6-mer frequency, TF over GST control)
ELK1
  binding signal: 1.26 fold enrichment (6-mer frequency, TF over GST control)
GABPA
  binding signal: 1.33 fold enrichment (6-mer frequency, TF over GST control)
ERG
  binding signal: 1.24 fold enrichment (6-mer frequency, TF over GST control)
ELF1
  binding signal: 1.27 fold enrichment (6-mer frequency, TF over GST control)
EHF
  binding signal: 1.32 fold enrichment (6-mer frequency, TF over GST control)
SPI1
  binding signal: 1.27 fold enrichment (6-mer frequency, TF over GST control)
SPIB
  binding signal: 1.32 fold enrichment (6-mer frequency, TF over GST control)
ELK3
  binding signal: 1.25 fold enrichment (6-mer frequency, TF over GST control)
FEV
  binding signal: 1.23 fold enrichment (6-mer frequency, TF over GST control)
ETV5
  binding signal: 1.26 fold enrichment (6-mer frequency, TF over GST control)
HSF1
  binding signal: 1.27 fold enrichment (6-mer frequency, TF over GST control)
SPIC
  binding signal: 1.55 fold enrichment (6-mer frequency, TF over GST control)
ELF4
  binding signal: 1.34 fold enrichment (6-mer frequency, TF over GST control)
ELK4
  binding signal: 1.24 fold enrichment (6-mer frequency, TF over GST control)
ETV2
  binding signal: 1.17 fold enrichment (6-mer frequency, TF over GST control)
ELF3
  binding signal: 1.36 fold enrichment (6-mer frequency, TF over GST control)
CRX
  binding signal: 1.39 fold enrichment (6-mer frequency, TF over GST control)
ETV1
  binding signal: 1.28 fold enrichment (6-mer frequency, TF over GST control)
